{
  "source": "ChEMBL document CHEMBL3988442",
  "about": "“University of Dundee, Small-Polar-MMV Screening Library” (2021)",
  "note": "Hit rate of the full screen: of about 38,000 compounds, about 1,200 (3.2%) showed an effect of 50% or more. The median lay at about -58%. Only a selection was taken, and strong results are over-represented in it overall.",
  "data": [
    {"tested_on": "Plasmodium falciparum", "assay": "Calibr Malaria Delayed Death Assay SOP", "type": "functional, organism-based", "set-up": "scale not given: in the data most compounds retested in dose-response had high values", "details": "concentration 4.99e-06 (unit not given; other assays of the set use mol/L)", "units": {"Percent Effect": "%"}, "values": [
      {"molecule": "NC(=O)Cn1ccnc1C1CCCN(Cc2ccccc2OC(F)F)C1", "note": "(stereo unspecified)", "Percent Effect": -1.798},
      {"molecule": "COc1ccccc1OC1CN(C(=O)Cc2c(C)nc3ccccn23)C1", "Percent Effect": -26.12},
      {"molecule": "CCN1CCC(CNC(=O)NCc2cc(-c3ccc(C)cc3)no2)C1", "note": "(stereo unspecified)", "Percent Effect": -139.2},
      {"molecule": "COc1ccc(C(C)NCc2cscn2)cc1Cn1cccn1", "note": "(stereo unspecified)", "Percent Effect": 71.39},
      {"molecule": "CSc1nc2ncc3c(=O)n(CCN4CCCCC4)ccc3n2n1", "Percent Effect": -81.14},
      {"molecule": "O=C(N1CCc2ccccc2CC1)C1(O)Cc2ccccc2C1", "Percent Effect": 56.27},
      {"molecule": "CCN1CCn2c(-c3cccc(F)c3)cnc2C12CCN(C(C)=O)CC2.O=C(O)C(F)(F)F", "Percent Effect": -93.41},
      {"molecule": "CC(=O)c1ccc(NC(=O)C(NC(=O)Nc2ccccc2)C(C)C)cc1", "note": "(stereo unspecified)", "Percent Effect": -29.84},
      {"molecule": "Cc1cccc(CN2CCC(NS(C)(=O)=O)CC2)n1", "Percent Effect": -83.22},
      {"molecule": "O=C(CCc1ccccn1)NC1CCCN(C2Cc3ccccc3C2)C1", "note": "(stereo unspecified)", "Percent Effect": 9.867},
      {"molecule": "OC(COCc1cccs1)Cn1cc(Cl)cn1", "note": "(stereo unspecified)", "Percent Effect": -34.56},
      {"molecule": "Cl.NC(=O)N1CC2(CCNCC2)c2cc(Cl)ccc21", "Percent Effect": -64.91},
      {"molecule": "CCOc1ccc(Br)cc1S(=O)(=O)N(CC)Cc1ccc(N(C)C)cc1", "Percent Effect": -41.17},
      {"molecule": "CCOCc1nc2c(c(NC(CC)c3cccnc3)n1)CCNCC2", "note": "(stereo unspecified)", "Percent Effect": -63.2},
      {"molecule": "c1ccc(Cc2n[nH]c(C3CCOC3)n2)cc1", "note": "(stereo unspecified)", "Percent Effect": -53.42},
      {"molecule": "Cc1ccc2c(c1)C(NC1CC1)CC21CCNCC1.Cl", "note": "(stereo unspecified)", "Percent Effect": 82.38},
      {"molecule": "COCc1cc(O)nc(C2CCCN(Cc3cccc(OC)c3)C2)n1", "note": "(stereo unspecified)", "Percent Effect": -102.5},
      {"molecule": "COCc1noc(CNc2nc(C3CCCC3)nc3c2CCNCC3)n1", "Percent Effect": 26.49},
      {"molecule": "Cn1cc(C(=O)N2CCCC(CN3CCCC3=O)C2)cn1", "note": "(stereo unspecified)", "Percent Effect": -14.99},
      {"molecule": "NC(=O)N1C[C@H](NC(=O)c2cscn2)[C@@H]2OCCC[C@@H]21", "Percent Effect": -29.66},
      {"molecule": "COC(=O)CNC(=O)C(C)Oc1ccccc1C(F)(F)F", "note": "(stereo unspecified)", "Percent Effect": -63.42},
      {"molecule": "O=C1CCCN1CCN1CCCC(c2ccn[nH]2)C1", "note": "(stereo unspecified)", "Percent Effect": 13.33},
      {"molecule": "COc1cc(CNCC(O)c2ccccc2)cc2c1OCO2.Cl", "note": "(stereo unspecified)", "Percent Effect": 59.91},
      {"molecule": "CS(=O)(=O)N1C[C@@H]2CC[C@H](C1)N(C/C=C/c1ccc(F)cc1)C2", "Percent Effect": -47.28},
      {"molecule": "CC1=N[C@@]2(CC[C@@H]3CN(Cc4ccccc4F)C[C@@H]32)C(=O)N1CC1CC1.O=C(O)C(F)(F)F", "Percent Effect": 66.32},
      {"molecule": "O=C(C1CC1)N1CCC2(CC1)COCCN2Cc1ccc(F)cc1.O=C(O)C(F)(F)F", "Percent Effect": -44.57},
      {"molecule": "NC(=O)C1CCN(c2ccc(C(=O)N3CCc4ccccc43)cn2)C1", "note": "(stereo unspecified)", "Percent Effect": -37.49},
      {"molecule": "CC(O)CN1CCC(CNCc2ccc(S(C)(=O)=O)cc2)CC1", "note": "(stereo unspecified)", "Percent Effect": -36.2},
      {"molecule": "Cc1n[nH]cc1CNCc1cccc(OCC(F)(F)F)c1.Cl", "Percent Effect": 56.25},
      {"molecule": "CN(C)CCN(C)C[C@@H]1CN(Cc2cccc(O)c2)C[C@@H]1CO", "Percent Effect": -40.55},
      {"molecule": "CN1CCN(C[C@@H]2OC[C@H]3CN(CCc4ccccc4)CC[C@H]32)CC1.O=C(O)C(F)(F)F.O=C(O)C(F)(F)F.O=C(O)C(F)(F)F", "Percent Effect": 64.83}
    ]}
  ]
}
